According to PubChem BioAssay AID489038 (National Center for Advancing Translational Sciences (NCATS), 2010):
Inconclusive results are not listed. Calls of active or inactive are those of the source. Calls come from the whole dose curve; as a rule, active = well fitted inhibition curve with a large enough effect; inconclusive = small, poorly fitted or top-dose-only effect, or effect the other way; inactive = no such curve, though single readings can be large or run the other way.

assay: DHR3 selectivity assay for inhibitors of ROR gamma transcriptional activity; settings: Drosophila S2 Gal4-DHR3 UAS-luciferase, 20 h; series mostly up to 92.2 µM; activity change, negative = inhibition: at the top concentration
Excerpt: NIH Molecular Libraries Probe Production Network [MLPCN] NIH Chemical Genomics Center [NCGC] MLPCN Grant: R03 DA026211-01 Assay Provider: Dan Littman, New York University Assay Overview: The retinoic acid-related orphan receptor (ROR) gamma is a transcription factor that has a central role in the differentiation of Th17 cells, a subset of T helper cells that secrete the inflammatory cytokines IL-17A, IL-17F, and IL-22. Th17 cells have been implicated in graft versus host disease, autoimmune disease and asthma. RORgamma is induced in naive T helper cells in the presence of TGF-beta combined with IL-6, IL-21, or IL-23, and thereafter directs the expression of the Th17 lineage cytokines. To identify […] inhibitors, a Drosophila Schneider cell line was stably transfected with two vectors: a gene expressing a fusion of the Gal4 DNA binding domain and the transactivation domain of the Drosophila Hormone Receptor 3 (DHR3), under the control of the metallothionine promoter and a Photinus luciferase reporter regulated by the Gal4 binding site enhancer, UAS. […] Small molecule inhibitors that inhibit components common to the RORgamma and DHR3 assays, such as proteins that interact with general nuclear hormone receptors, will be active in both assays and thus scored as nonselective.
Assay Protocol Summary: For screening, 600 cells in 4 uL/well were dispensed into white solid 1536-well plates (Grenier) using a solenoid-based dispenser. Following transfer of 23 nL compound or DMSO vehicle by a pin tool, the plates were incubated 1 hr at ambient temperature, and 1 uL/well copper sulfate (700 uM final concentration) was added. The plates were centrifuged 15 s at 1000 RPM and incubated 20 hr at ambient temperature. After addition of 1.5 uL Photinus luciferase detection reagent, the plates were incubated 10 min at ambient temperature and then read by an ViewLux (Perkin Elmer) to detect luminescence.
% is set by controls: 0 for no effect and ±100 for the full control effect; potency is the fitted concentration of half-maximal effect.

Row | SMILES | activity change, negative = inhibition | Potency
1 | COc1ccc(C(CC(=O)N2CCCC(C)C2)c2c(O)cc(OC)cc2OC)c(OC)c1 (configuration not stated) | 15.3% (inactive) | 
2 | COc1cc(OC)c(C(CC(=O)N2CCCC(C)C2)c2ccc3c(c2)OCO3)c(OC)c1 (configuration not stated) | 27.2% (inactive) | 
3 | CC1=C(\C=C/C(C)=C/C=C\C(C)=C\C(=O)O)C(C)(C)CCC1 | -6.6% [at 20 µM] (inactive) | 
4 | COc1cc(O)c(C(CC(=O)N2CCC(c3ccccc3)CC2)c2ccc3c(c2)OCO3)c(OC)c1 (configuration not stated) | 15.7% (inactive) | 
5 | COc1cc(O)c(C(CC(=O)N2CCCC(C)C2)c2ccc3ccccc3c2)c(OC)c1 (configuration not stated) | -16.1% (inactive) | 
6 | COc1cc(O)c(C(CC(=O)N2CCCC(C#N)C2)c2ccc3c(c2)OCO3)c(OC)c1 (configuration not stated) | 11.7% (inactive) | 
7 | CCOc1ncccc1C(=O)OCC(=O)Nc1ccc(-c2nc3ccc(C)cc3s2)cc1 |  | 0.363 µM (active)
8 | COc1ccc(-c2c[n+]3c(n2-c2ccc(C)cc2)CCCCC3)cc1 |  | 8.12 µM (active)
9 | COc1cc(O)c(C(CC(=O)N2CCC(C)CC2)c2ccc3c(c2)OCO3)c(OC)c1 (configuration not stated) | 26.2% (inactive) | 
10 | CCOC(=O)C1CCN(CC(=O)Nc2cc(C)nn2-c2nc3ccccc3s2)CC1 |  | 7.24 µM (active)
11 | COc1cc(O)c(C(CC(=O)N2CCCC(C(C)C)C2)c2ccc3c(c2)OCO3)c(OC)c1 (configuration not stated) | -23% (inactive) | 
12 | COc1cc(O)c(C(CC(=O)N2CCCC(C(F)(F)F)C2)c2ccc3c(c2)OCO3)c(OC)c1 (configuration not stated) | -17.6% (inactive) | 
13 | Cc1ccc(Sc2cncc3sc(C(N)=O)cc23)cc1 |  | 0.102 µM (active)
14 | COc1cc(OC)c(C(CC(=O)N2CCCC(C)C2)c2ccc3c(c2)OCO3)c(OCc2ccccc2)c1 (configuration not stated) |  | 14.4 µM (active)
15 | COc1cc(O)c(C(CC(=O)N(C)c2cccc(C)c2)c2ccc3c(c2)OCO3)c(OC)c1 (configuration not stated) | -32.8% (inactive) | 
16 | CCC(=O)C1CCCN(C(=O)CC(c2ccc3c(c2)OCO3)c2c(O)cc(OC)cc2OC)C1 (configuration not stated) | 23.3% (inactive) | 
17 | Cc1ccc(C)c(C(CC(=O)N2CCCC(C)C2)c2ccc3c(c2)OCO3)c1O (configuration not stated) | 5.84% (inactive) | 
18 | COc1cc(O)c(C(CC(=O)N2CCCC(C)C2)c2cccc3ccccc23)c(OC)c1 (configuration not stated) | 12.5% (inactive) | 
19 | COc1ccc(C(CC(=O)N2CCCC(C)C2)c2ccc3c(c2)OCO3)c(O)c1 (configuration not stated) | 13% (inactive) | 
20 | CCNC(=O)CCc1nc(-c2ccc(C(C)(C)C)cc2)no1 |  | 0.115 µM (active)
21 | Cc1ccc(C(C)C)c(C(CC(=O)N2CCCC(C)C2)c2ccc3c(c2)OCO3)c1O (configuration not stated) | -27.4% (inactive) | 
22 | COc1cc(OC)c(C(CC(=O)N2CC(C)CC(C)C2)c2ccc3c(c2)OCO3)c(OCC(N)=O)c1 (configuration not stated) | 15.1% (inactive) | 
